# Only some compounds are listed: those with a hit (about 3.2% of all), similar ones and a draw of the others.
# LGR2 inh: Drosophila LGR2 receptor signaling inhibition; actives 0.35% (n = 380,000); HEK293 LGR2, CRE-luciferase, bursicon-stimulated, 4 h; inhibition, % at 9.99 µM;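 active means drop in luminescence signal, shown as inhibition above about 50% in the replicate tests, limit read from the data, passing the limit was not always enough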;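 further: agonist challenge used bursicon conditioned medium at about half maximal strength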
# TROY signal inh: inhibitors of TROY-dependent NF-kB signaling. Q293 LMP1-TROYcd NF-kB luciferase reporter, 4 h. inhibition, % at 10 µM. actives 0.98% (n = 360,000). AID 1347056;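 active means compounds whose plate-normalised and pattern-corrected inhibition of the luciferase reporter signal at the single screening dose is 50% or more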
# PAX8 inh HTS: PAX8 transcriptional activity inhibition. RMG-I TPO-luciferase reporter, SteadyGlo, 24 h. inhibition, % at 12.6 µM. actives 1.2% (n = 360,000). AID 652154;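 active means mean replicate inhibition at least 60% with every replicate also reaching 60%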;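 further: luciferase light reporting Pax8 driven TPO promoter activity; plate controls were median of neutral control wells for no effect and mitoxantrone controls for full effect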
# EWS-Fli inh: blocks EWS/Fli oncoprotein-driven transcription | inhibition, % at 12.6 µM | A673 NR0B1-luciferase reporter, viability-normalised | actives 0.67% (n = 350,000);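 active means mean inhibition of at least 50% after viability correction, with every replicate also passing that limit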;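 further: firefly luciferase signal divided by Alamar Blue viability fluorescence both relative to DMSO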
# EBV LMP1 NFkB: Epstein-Barr LMP1 NF-kappaB reporter inhibition | LMP1-induced NF-kappaB luciferase reporter cells, luminescence | inhibition, % at 12.5 µM | actives 0.69% (n = 350,000); in the data active means inhibition above about 41%;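 further: 0% = neutral control wells and 100% = reference inhibitor control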
# TWEAK-Fn14 inh: inhibitors of TWEAK-Fn14 interaction signaling | inhibition, % at 10 µM | AID 1159606 | TWEAK-stimulated Fn14 reporter cells, luciferase luminescence, 8 h | actives 2% (n = 360,000); in the data active means inhibition above about 50%
# Starred values were filed as active, the others as inactive; u = inconclusive; x = not tested or not shown.
SMILES,LGR2 inh,TROY signal inh,PAX8 inh HTS,EWS-Fli inh,EBV LMP1 NFkB,TWEAK-Fn14 inh
CC(C)(C)c1ccc(O)c(N=Cc2cc(Br)ccc2O)c1,19,85*,-6,-8,12,88*
O=C(Nc1ccc2nc3n(c(=O)c2c1)CCCC3)c1ccccc1F,-7,-11,-48,-65,-1,-29
COc1ccc2ccccc2c1/C=N/NC(=O)c1ccc(C)nc1,-12,8,1,-11,10,8
O=C(O)COc1ccc(-c2nccc(-c3ccccn3)n2)cc1,-20,21,-2,53*,11,61*
N/C(=N\OC(=O)c1ccccc1Cl)c1ccccc1,60*,13,x,x,-43,43
Fc1ccc2cc(CCO[C@H]3CCCCO3)ncc2c1,-45,3,-188,33,15,34
COc1ccc(CN(C)C[C@H]2OCCCC[C@@H](C)Oc3ccc(NS(=O)(=O)c4ccc(F)cc4)cc3C(=O)N([C@@H](C)CO)C[C@H]2C)cc1,-1,x,-15,-14,x,x
CC(=O)OCC1OC(n2ccc3ccccc32)C(OC(C)=O)C(OC(C)=O)C1OC(C)=O (configuration not stated),x,4,x,x,-1,-2
CO[C@H]1CN(C)C(=O)c2cc(NS(C)(=O)=O)ccc2OC[C@@H](C)N(C(=O)C2CC2)C[C@@H]1C,-1,x,-10,-6,x,x
C[C@H](CO)N1C[C@H](C)[C@H](CN(C)C(=O)C2CCCCC2)OCCCC[C@H](C)Oc2ccc(NS(=O)(=O)c3ccc(Cl)cc3)cc2C1=O,12,x,u,9,x,x
COc1ccc(/C=N/N2C(=O)CSC2=S)cc1,x,-25,x,x,1,-9
Cc1ccc(S(=O)(=O)Nc2cccc3c2O[C@@H](CN(C)CC2CCCCC2)[C@@H](C)CN([C@@H](C)CO)C3=O)cc1,-15,x,10,-11,x,x
CN(Cc1ccccc1F)c1ncnc2sccc12,-1,20,7,2,6,51*
C[C@@H]1CCCCO[C@@H](CN(C)C(=O)NC2CCCCC2)[C@@H](C)CN([C@@H](C)CO)C(=O)c2cc(NC(=O)Nc3cccc4ccccc34)ccc2O1,9,x,-1,20,x,x
COc1ccccc1-c1cc(C(F)(F)F)nc(S(=O)(=O)CCCC(=O)N2CCCCC2C)n1 (configuration not stated),x,65*,9,x,0,83*
O=C(O)C[C@H]1C[C@@H]2c3cc(NC(=O)NC4CCCC4)ccc3O[C@@H]2[C@@H](CO)O1,7,x,-6,-2,x,x
Cc1ccc(S(=O)(=O)Nc2ccc3c(c2)C(=O)N([C@@H](C)CO)C[C@@H](C)[C@H](CN(C)C(=O)CCCN(C)C)OCCCC[C@@H](C)O3)cc1,4,x,5,-7,x,x
COc1ccc(-n2cc(-c3ccccc3)c3c(N4CCOCC4)ncnc32)cc1,28,10,64*,20,20,18
COc1ccc(C(C)=O)cc1CSc1nnc(Nc2ccc(C)cc2)s1,x,29,29,3,8,63*
C/C=C/c1ccc([C@H]2[C@@H](CO)N(C(=O)CC)[C@@H]2CNC(=O)CC)cc1,1,x,-8,-2,x,x
C[C@H]1CCCCO[C@@H](CN(C)Cc2ccc3c(c2)OCO3)[C@@H](C)CN([C@@H](C)CO)C(=O)c2cc(NC(=O)Nc3cccc4ccccc34)ccc2O1,-14,x,36,46,x,x
CCOC(=O)c1sc(NC(=O)c2ccc3ncsc3c2)nc1C,-28,-62,33,87*,-22,-29
CN(C)CCC(=O)N1C/C(=C/c2ccccc2)C(=O)/C(=C\c2ccccc2)C1,102*,59*,x,80*,87*,103*
Cc1ccc(S(=O)(=O)c2ccc([N+](=O)[O-])cn2)cc1,65*,59*,111*,61*,60*,68*
CO[C@@H]1CN(C)C(=O)c2cc(NC(=O)C3CCC3)ccc2OC[C@@H](C)N(C(=O)c2ccccc2)C[C@H]1C,-3,x,15,-7,x,x
SMILES,LGR2 inh,TROY signal inh,PAX8 inh HTS,EWS-Fli inh,EBV LMP1 NFkB,TWEAK-Fn14 inh
COC(=O)C1=C(C)N(Cc2ccc(C(F)(F)F)cc2)C(=NCc2ccccc2)NC1c1cccc(Cl)c1 (configuration not stated),53*,x,100*,34,x,x
COc1ccc(C(C)NCCC(c2ccc(OC(C)C)cc2)c2ccccc2OC)cc1 (configuration not stated),99*,-15,51,u,-11,-2
COc1ccc(NC(=O)Nc2ccc3c(c2)C(=O)N([C@H](C)CO)C[C@H](C)[C@H](CN(C)S(=O)(=O)c2c(C)noc2C)OCCCC[C@@H](C)O3)cc1,-10,x,-12,-6,x,x
CO[C@H]1CN(C)C(=O)c2ccc(NC(=O)c3cnccn3)cc2OC[C@H](C)N(C(=O)C2CC2)C[C@@H]1C,0,x,-7,-7,x,x
COc1ccc(NC(=O)C(=O)NCCC2CCCCN2S(=O)(=O)c2ccccc2)cc1 (configuration not stated),-1,17,41,52*,1,21
Cc1ccc(S(=O)(=O)Nc2ccc3c(c2)nc(CCN2CCN(c4ccccn4)CC2)n3C)cc1,2,12,21,13,3,17
CNc1nc(N)c([N+](=O)[O-])c(NC2CCCCC2)n1,-14,8,1,-5,-10,18
CCC(=O)N1[C@@H]2c3ccc(-c4ccccc4)c(=O)n3C[C@H]1[C@H](CO)[C@H]2C(=O)N1CCCCC1,4,x,-1,-1,x,x
O=C1OC2(CCCCC2)OC(=O)C1=CNc1nccs1,x,x,x,x,-2,55*
CC[C@H](C)[C@H]1O[C@]2(CC[C@@H]1C)C[C@@H]1C[C@@H](CC=C(C)[C@@H](O[C@H]3C[C@H](OC)[C@@H](O[C@H]4C[C@H](OC)[C@@H](O)[C@H](C)O4)[C@H](C)O3)[C@@H](C)C=CC=C3CO[C@@H]4[C@H](O)C(C)=C[C@@H](C(=O)O1)[C@]34O)O2,x,30,x,x,1,100*
CN(C)S(=O)(=O)c1cccc(NC(=O)C2Cc3ccccc3CN2C(=O)c2ccco2)c1 (configuration not stated),-83,-12,-4,-16,-13,6
CCN(CC)CCCNC1=C(Cl)C(=O)c2ccccc2C1=O,77*,27,70*,65*,5,20
CC(C)C#Cc1ccc([C@@H]2[C@H]3CN(C(=O)NC4CCCCC4)CC(=O)N3[C@H]2CO)cc1,-6,x,x,1,x,x
COc1ccc(Nc2nnc(-c3ccncc3)s2)cc1Cl,-2,51*,-50,10,5,38
CCOC(=O)C1=CN(Cc2cccc(F)c2)S(=O)(=O)N(CC)C1c1ccccc1 (configuration not stated),24,1,86*,-12,-12,2
COc1ccc(S(=O)(=O)Nc2ccc3c(c2)CC(=O)N([C@@H](C)CO)C[C@@H](C)[C@H](CN(C)Cc2ccc(-c4ccccc4)cc2)O3)cc1,21,x,95*,-9,x,x
C[C@H]1CN([C@@H](C)CO)C(=O)c2cccc(NC(=O)c3ccncc3)c2O[C@H]1CN(C)Cc1ccc2c(c1)OCO2,-6,x,-18,-8,x,x
C#CC(=O)N(c1ccc(OC)cc1OC)C(C(=O)NC1CCCC1)c1cccs1 (configuration not stated),97*,5,93*,61*,21,37
Cc1cccc(NC(=S)N/N=C/c2cccc(O)c2)c1C,-3,-6,8,64*,-13,0
CC1CCCC(C)N1c1nnc(NC(=O)c2cc(-c3ccc(Br)cc3)on2)s1 (configuration not stated),x,44,-4,3,-1,15
CN1CCN(c2nc(-c3ccccc3Cl)nc3ccccc23)CC1,-11,11,-2,-3,-3,-15
S=C(Nc1ccc(Oc2ccccc2)cc1)NC1CCCC1,-12,-24,5,-1,9,-21
COc1ccc(NC(=O)/C(Cl)=C(/Cl)S(=O)(=O)Cc2ccc(C)cc2)cn1,x,86*,x,x,87*,103*
